# Screens: PubChem, Sanford-Burnham Center for Chemical Genomics
# Most compounds without a hit are left out; they make up all but 2.7% or so of the library.
# NadD inh: inhibitors of S. aureus NadD, primary screen, biochemical, colorimetric, uHTS. Nicotinate-nucleotide adenylyltransferase NadD (Staphylococcus aureus N315). purified NadD enzyme, colorimetric absorbance read-out. inhibition, % at 20 µM. 0.78% of 360,000 active; in the data active = inhibition above about 26%
# MPTP inh: mitochondrial permeability transition pore inhibitors, primary screen, biochemical, isolated mouse mitochondria, absorbance; inhibition, % at 10 µM; Ca2+ swelling absorbance, 30 min; AID 602449, 2012; 1.4% of 360,000 active;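 active = inhibition of 50% or more, scaled per plate between neutral and stimulator controls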;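 also: 0% = DMSO wells given calcium and 100% = 1 mM EGTA wells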
# aDG glyco act: activators of alpha-DG glycosylation, primary screen, uHTS, Pro5-aDG cells, AlphaScreen; AID 624168, 2012; alpha-DG glycosylation AlphaScreen (IIH6); 0% Pro5, 100% B10-LARGE cell signal; activation, % at 10 µM; 0.22% of 360,000 active;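 active = activation of at least 8% versus controls, or a plate z-score of at least 8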;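 also: Pro5 are CHO cells carrying HIG-tagged alpha-DG that lacks glycosylation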
# H9c2 TAG inh: inhibitors of triacylglycerol accumulation, primary screen, cell-based, uHTS, fluorescence, H9c2 | inhibition, % at 12.5 µM | AID 651582, 2012 | H9c2 cells, Nile Red lipid (TAG) fluorescence; cells loaded with 200 µM oleic acid | 0.66% of 230,000 active;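 active = pattern-corrected inhibition of lipid staining of at least 50% with the nuclear-stain viability signal not falling by more than 50%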;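 also: 0% = DMSO wells and 100% = triacsin C control wells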
# H9c2 TAG conf: triacylglycerol accumulation inhibitors, retest, confirmation, cell-based, single concentration, Nile Red fluorescence, H9c2; shares compounds with H9c2 TAG inh; H9c2 lipid accumulation; cells loaded with 200 µM oleic acid; inhibition, % at 12.5 µM; 71% of 990 active; AID 651629, 2012;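 active = mean inhibition across replicates of 40% or more; inactive = mean inhibition below 40%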;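 also: plate controls were DMSO only wells for no effect and Triacsin C treated wells for full effect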
# Active calls of the source: *; · = not tested or not shown.
SMILES,NadD inh,MPTP inh,aDG glyco act,H9c2 TAG inh,H9c2 TAG conf
CCOc1ccc2[nH]c3c(NCCCOC)ncnc3c2c1,-5,1,0,·,·
C=CC[C@@H](CC(=O)N(CCO)Cc1ccccc1)C(=O)N[C@H](COC(=O)[C@@H](CC=C)CC(=O)OC(C)(C)C)Cc1ccccc1,-1,1,0,50*,70*
Cc1ccnc(N2CCC(C(=O)Nc3ccc(Oc4ccccc4)cc3)CC2)n1,-2,12,0,52*,14
Cc1onc(-c2ccc(Cl)cc2Cl)c1-c1csc(N/N=C/c2ccccc2Cl)n1,19,20,0,57*,38
Cc1cc2nccnc2cc1C,-2,-1,0,11,·
COc1cc(S(=O)(=O)Nc2ccc(C(=O)NCC(=O)O)cc2)ccc1NC(C)=O,-4,0,0,-7,·
Cc1ccccc1NC(=S)/C(=C(\[O-])c1ccc(C)c([N+](=O)[O-])c1)[n+]1ccccc1,5,-2,0,·,·
O=C(CSc1ccc(-c2ccc(F)cc2)nn1)NC1CCCCC1,0,-1,0,·,·
CCOC(=O)[C@H]1[C@H]2COc3ccc(Br)cc3[C@@H]2N2C(=O)c3cc(Br)ccc3NC(=O)[C@@]12C,19,0,0,63*,52*
CCCN(CCC)CCNC(=O)c1cc2c(=O)n(CC)c3ccccc3c2s1,-4,3,0,52*,68*
COc1cc(NC(=O)Nc2nc(C(N)Cc3ccc(C(F)(F)F)cc3)cs2)cc(OC)c1OC (configuration not stated),15,4,-1,87*,99*
COc1ccccc1/C=C/C(=O)NCC(=O)N/N=C/c1cc(Br)ccc1OC,28,-4,2,54*,40
CN(C)CCCNC(=O)CC1C[C@H](C(=O)N2CCCCC2)[C@@]2(CCc3ccccc3)c3[nH]c4ccccc4c3CCN2C1=O (some centres not stated),0,-3,0,53*,48*
CS(=O)(=O)Oc1ccc2c(c1)O/C(=C\C=C\c1ccccc1)C2=O,1,2,0,54*,3
CCNC(=S)N1CCC(C(=O)c2ccc(F)cc2)CC1,-7,0,0,-6,·
CCCn1c(SCC(=O)NCc2ccc3c(c2)OCO3)n[nH]c1=O,-9,1,0,-15,·
Cc1cccc(CSc2ccc(S(=O)(=O)N3CCCC3)cn2)c1,2,-1,1,-30,·
Cc1ccc(Cc2c(-c3ccc(F)cc3)nc3c(C)cc(Br)cn23)cc1,13,1,0,·,·
CCOC(=O)CN(C(=O)CSc1nnc2c(n1)[nH]c1ccccc12)c1ccccc1,2,5,0,51*,29
CN(C)CCCn1c(=O)n(CCc2ccccc2)c(=O)c2c3c(sc21)CCCCC3,-13,-8,0,55*,50*
C=C(C)c1cccc(C(C)(C)NC(=O)N2CCC(C(N)=O)CC2)c1,1,1,0,59*,7
C[C@@H]1CN([C@@H](C)CO)C(=O)c2cccc(NC(=O)C3CCCCC3)c2O[C@@H]1CN(C)Cc1ccc(Cl)c(Cl)c1,-7,-1,0,55*,70*
CC1CCCC(C)N1C(=O)CSc1nnnn1-c1cccc2c1CCCC2 (configuration not stated),6,-2,0,24,·
CCc1ccc(/C=N/NC(=O)c2cc(C3CC3)nc3ccc(Br)cc23)s1,22,0,0,60*,40*
CN(C)CCCNc1nc2sc3c(c2c(=O)n1CCc1ccccc1)CCCCC3,-7,-3,0,60*,34
CCc1ccccc1N(C)S(=O)(=O)c1ccc(-c2cc(C)no2)s1,-4,-2,0,·,·
